We go through 24 compounds from ChEMBL document CHEMBL3988442, “University of Dundee, Small-Polar-MMV Screening Library” (2021).

In all, about 38,000 compounds went through this assay and about 1,200 (3.2%) showed an effect of 50% or more. The median lay at about -58%. This excerpt belongs to a sample that is enriched for strong results.

This experiment has as its system Plasmodium falciparum. In words: Calibr Malaria Delayed Death Assay SOP. In kind it is functional, organism-based. Particulars: concentration 4.99e-06 (unit not given; other assays of the set use mol/L). Details: scale not given: in the data most compounds retested in dose-response had high values.
In the case of `COc1c(C)cnc(CN2CCOC(Cn3cc(C)cn3)C2)c1C` (centres undefined), the “Percent Effect” value was found to be -74.84%.

In the case of `COCc1cn([C@@H]2c3ccccc3C3(CCNCC3)[C@H]2O)nn1`, the “Percent Effect” value is reported as -27.47%.

In the case of `CCc1ncc(C(=O)N(C)CCc2nc3cc(OC)ccc3[nH]2)cn1`, the “Percent Effect” value turned out to be -128%. Then `CN(Cc1nnc(C2CC2)n1C)C1CCN(CCc2ccccc2)C1` (centres undefined), with -85.28%; and `COc1cc(CNC(C)Cn2cccn2)cc2c1OCO2.Cl` (centres undefined), with -35.84%. Then `CC(C)Oc1cccc(CC(=O)NC2CCN(CC(N)=O)CC2)c1`, with -80.49%; and `c1cnn(CCNCc2cnc(N3CCCC3)nc2)c1`, with -23.83%. With `CC/C=C(/C)C(=O)NCCc1csc(N2CCCC2)n1`, the “Percent Effect” value is recorded as 23.92%. Consider `COc1ccccc1OC1CN(C(=O)C(c2ccc(F)cc2)N(C)C)C1` (centres undefined), for which the “Percent Effect” value is 0.4692%. Then `O=C(O)C(F)(F)F.O=C(O)C(F)(F)F.c1coc(CN2CCCn3c(CN4CCOCC4)nnc3C2)c1`, with -56.94%; and `O=C(NCCc1ccccc1)NCCN1CCC(c2cccs2)CC1`, with 76.7%. Then `Cc1csc(N2CCN(C(=O)CCn3cccn3)CC2)n1`, with -135.1%; and `CN(Cc1ncc(C(C)(C)C)o1)CC1CCCN1c1cccnn1` (centres undefined), with 79.78%. To `COCC1CC2(CCN(CC3CC3)CC2)CN1Cc1csc(C)n1.O=C(O)C(F)(F)F.O=C(O)C(F)(F)F` (centres undefined) belongs 52%; to `CC(C)Nc1ncnc2c1CCNCC2`, -47.68%; to `OC(CN1CCC(c2ccn[nH]2)CC1)c1ccc(F)cc1F` (centres undefined), -72.07%. Take `CCC(=O)N1CCC[C@]2(C(=O)N(C)C)CN(c3ccccn3)C[C@@H]2C1.O=C(O)C(F)(F)F`: the “Percent Effect” value was -7.405%. As to `Cc1cccc(CSc2nnc(C)n2CC(N)=O)c1`, the “Percent Effect” value is -106.3%. Then `CN(C)c1ncc(CNC(=O)Nc2ccc(C(F)(F)F)cc2)n1C`, with 68.14%. Then `Cc1nc2cc(NCc3cnn(C)c3)ccc2n1C`, with -142.2%. Turning to `O=C(Cc1cccc(F)c1)NC1CCCc2cn[nH]c21` (centres undefined), the “Percent Effect” value is listed as -5.228%. To `CC(C)C(=O)NCC(=O)N(C)C1CCCN(C2Cc3ccccc3C2)C1` (centres undefined) belongs -100.1%; to `O=S(=O)(Nc1ccc2c(c1)OCCO2)N1CCCCC1`, -170%. Then `Cc1noc(C)c1CN1CC2(CCN(Cc3c[nH]cn3)CC2)CC1=O`, with -101.4%.
